High-throughput results from PubChem BioAssay.
D2 antag = HTS Assay for Allosteric Antagonists of the Human D2 Dopamine Receptor: Primary Screen for Antagonists | D(2) dopamine receptor (Homo sapiens), P14416 | HEK293 TREx D2 cells, calcium flux, dopamine EC80 | inhibition, % at 10 µM | hit rate 2% among 340,000 | AID 485344, 2010; in the data active = inhibition above about 30%; inactive = below that, where a call was filed; note: 0% is about no effect
Target sequence (P14416 whole entry, looked up): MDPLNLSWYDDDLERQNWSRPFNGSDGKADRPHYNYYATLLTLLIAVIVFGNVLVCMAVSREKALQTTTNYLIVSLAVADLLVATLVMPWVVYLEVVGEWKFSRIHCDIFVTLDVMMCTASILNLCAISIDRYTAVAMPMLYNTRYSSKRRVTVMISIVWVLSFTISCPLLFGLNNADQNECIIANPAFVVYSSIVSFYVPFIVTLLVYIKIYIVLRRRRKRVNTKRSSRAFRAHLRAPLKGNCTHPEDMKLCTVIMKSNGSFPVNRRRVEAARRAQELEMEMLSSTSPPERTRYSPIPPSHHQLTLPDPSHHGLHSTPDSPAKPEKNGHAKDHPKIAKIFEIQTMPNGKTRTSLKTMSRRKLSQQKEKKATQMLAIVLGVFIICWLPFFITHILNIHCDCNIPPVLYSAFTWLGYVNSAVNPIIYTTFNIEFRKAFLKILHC
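Calcium mobilization kinetics were recorded at 1 s intervals in tetracycline-induced HEK293 T-REx D2 cells, first for 180 s after compound addition and then 180 s after EC80 dopamine.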
D2 ag-1 = HTS Assay for Allosteric Agonists of the Human D2 Dopamine Receptor: Primary Screen for Agonists | D(2) dopamine receptor (Homo sapiens), P14416 | HEK293 T-REx D2 cells, calcium flux agonist mode | activation, % at 2 µM | hit rate 0.53% among 340,000 | AID 485358, 2010;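 active = activation over 3 SD above normal in the single-dose calcium agonist read, cut at about 30% in these data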; note: 0% is about no effect
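Agonism is scored from calcium flux in a force-coupled, inducible HEK293 cell line expressing D2, read kinetically for 180 s after compound addition against dopamine controls.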
D2 PAM-1 = Beta-Arrestin HTS for Positive Allosteric Modulators of the Human D2 Dopamine Receptor: Potentiators; D(2) dopamine receptor (Homo sapiens), P14416; DiscoveRx D2 beta-arrestin cells, luminescence, 90 min; 100% = 57 uM dopamine signal; potentiation, % (no concentration beside the values); hit rate 0.23% among 360,000; AID 624464, 2012; in the data active = potentiation above about 50%; inconclusive = mostly about 30% to 49%
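PathHunter D2 cells, attached overnight at 37 deg C, received compound in DMSO plus dopamine at EC20 (50 nM final) for 90 min at 37 deg C. Beta-arrestin recruitment was read as luminescence after 1 h with detection reagent at ambient temperature.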
D2 PAM-2 = HTS Assay for Positive Allosteric Modulators of the Human D2 Dopamine Receptor: Primary Screen for Potentiators | D(2) dopamine receptor (Homo sapiens), P14416 | HEK293 T-REx D2, calcium flux, EC20 dopamine potentiation | potentiation, % at 10 µM | hit rate 0.34% among 340,000;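 active = potentiation over 3 SD above the plate norm, cut at about 30% in these data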; note: 0% is about no effect
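Calcium flux readout, no-wash dye, 1 read/s. Inducible HEK293 Trex D2 line, overnight 30 C. Compound alone 180 s (agonist flags), then EC20 dopamine, another 180 s to score potentiation.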
D2 ag-2 = Beta-Arrestin HTS for Positive Allosteric Modulators of the Human D2 Dopamine Receptor: Agonists. D(2) dopamine receptor (Homo sapiens), P14416. DiscoveRx PathHunter D2 beta-arrestin, luminescence, 90 min; 100% = 57 uM dopamine signal. activation, % (no concentration beside the values). hit rate 0.084% among 360,000. AID 624465, 2012; in the data active = activation above about 40%; inconclusive = between about 15% and that limit
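Agonist mode: compounds alone added to overnight-plated D2 PathHunter cells for 90 min at 37 C, with 57 uM final dopamine (EC100) defining full response. Beta-arrestin recruitment detected by chemiluminescent reagent, read after 1 h at ambient temperature.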
* marks the source's active call; other numbers are inactive results; ? = inconclusive; nt = not tested or not shown; ! = repeats disagree. A selection: hits, their analogues and other compounds. The true share with any hit is near 2.4%.

SMILES | D2 antag | D2 ag-1 | D2 PAM-1 | D2 PAM-2 | D2 ag-2
O=C(Nc1ccccc1)c1ccc(-c2ccccc2Cl)o1 | 3.9 | -1.5 | -15.0 | -4.7 | 5.6
COc1cccc(OC)c1-c1nn(-c2ncc(C(F)(F)F)cc2Cl)c(=O)o1 | 37.7* | 2.9 | -11.7 | 10.4 | -6.3
Cc1ccccc1S(=O)(=O)N(CC(O)CN1CCCCC1)c1ccccc1 (configuration not stated) | 53.7* | 0.5 | -11.7 | -17.1 | -0.8
Cc1ccccc1NC(=O)c1ccc(CN2CCc3ccccc3C2)cc1 | nt | nt | -15.2 | nt | -1.1
Cc1n[nH]c(=S)n1/N=C/c1ccc(OCc2ccc(Cl)cc2Cl)cc1 | 31.3* | 0.3 | -12.1 | 1.5 | 2.9
CCOc1ccccc1NC(=O)c1ccc(CN2CCc3ccccc3C2)cc1 | 53.6* | 1.2 | -19.9 | -19.2 | -0.8
Cc1ccc(OCCN2CCN(CC(O)Cn3c4ccccc4c4ccccc43)CC2)cc1 (configuration not stated) | 62.7* | 62.7* | nt | -30.9 | nt
Cc1ccc(C(=O)Nc2ccc3c(c2)N(C)C(=O)c2ccccc2S3)cc1 | nt | 1.0 | nt | 2.8 | nt
COc1ccc2cc(CNc3ccc(OC)c(OC)c3)c(=O)n(CC(=O)Nc3ccc(C)cc3)c2c1 | nt | -0.1 | nt | 4.2 | nt
COc1ccc(NC(=O)NCc2ccncc2)c(OC)c1 | 6.2 | -1.0 | -31.6 | -4.7 | -0.5
COCCn1c(SCC(=O)NC(C)c2ccc(F)cc2)nc2ccccc21 (configuration not stated) | 13.6 | -0.7 | -5.9 | 33.9* | -3.8
CCN(C(=O)C1CCN(S(=O)(=O)c2cc(Br)cc3c2N(C(C)=O)CC3)CC1)c1cccc(C)c1 | nt | 0.1 | nt | -3.4 | nt
COc1ccc(-c2nnc(NC(=O)c3ccccc3C)o2)cc1 | 51.4* | -0.8 | -2.1 | -1.3 | -3.3
COc1ccc(C(=O)Nc2cccc(NC(=O)c3ccc(OC)c(OC)c3)n2)cc1OC | -3.9 | -0.9 | 85.3* | 4.5 | 5.1
Cc1ccc(CCNc2nc3c(S(=O)(=O)c4ccc(C)cc4)nnn3c3ccsc23)cc1 | nt | nt | nt | 5.7 | nt
Cc1cc(C)cc(-n2c(SCC(=O)Nc3ccccc3F)nc3c(oc4ccccc43)c2=O)c1 | nt | nt | nt | 15.6 | nt
O=C(c1ccccc1)N1CCN(CC(O)COc2ccc(Br)cc2)CC1 (configuration not stated) | -0.4 | -5.3 | -46.8 | -8.9 | -0.2
Cn1c(=O)[nH]c(=O)c2c1nc(CN1CCN(c3ccccc3F)CC1)n2CCCc1ccccc1 | -13.8 | 0.1 | -21.4 | 31.7* | 1.4
COc1cc(/C=C2/SC(=S)NC2=O)ccc1OS(=O)(=O)c1ccc(C)cc1 | -3.0 | 5.5 | -17.2 | 1.2 | -3.9
COc1cccc(Nc2nc(CC(C)=O)ns2)c1 | 32.8* | 0.1 | 9.9 | -11.2 | -0.1
COCCCN1C(=O)c2oc3ccccc3c(=O)c2C12C(=O)N(C)c1ccccc12 (configuration not stated) | nt | 0.3 | nt | 2.6 | nt
COc1ccc(C(=O)Nc2nnc(SCc3cc(=O)n4cccc(C)c4n3)s2)cc1 | nt | 0.2 | nt | 12.3 | nt
Cc1nc(N2CCOCC2)c2c(C(=O)N3CCN(c4cc(Cl)ccc4C)CC3)c(C)oc2n1 | nt | -0.3 | nt | 4.7 | nt
Cc1cccc2sc(NC(=O)C3CCCN(S(=O)(=O)c4cccc5nonc45)C3)nc12 (configuration not stated) | -8.7 | -1.7 | -11.2 | 39.2* | 3.4
O=[N+]([O-])c1cc(-c2nc(-c3ccccc3)no2)ccc1NC1CCCCC1 | nt | -0.7 | nt | 2.6 | nt
SMILES | D2 antag | D2 ag-1 | D2 PAM-1 | D2 PAM-2 | D2 ag-2
CC(N=C1NS(=O)(=O)c2ccccc21)C(=O)NCCCc1ccccc1 (configuration not stated) | nt | nt | -36.8 | nt | 2.8
CC1Oc2ccccc2C=C1/C=C1/SC(N2CCOCC2)=NC1=O (configuration not stated) | -7.9 | -0.1 | -1.2 | 35.8* | -0.7
O=C(c1ccco1)N1CCN(C(=O)c2ccco2)CC1 | nt | nt | -4.1 | nt | -1.8
OCCC1CN(C2CSCCSC2)CCN1Cc1ccccc1 (configuration not stated) | -1.8 | -0.2 | -19.5 | -2.8 | -1.3
COC(=O)CN1C(=O)CSc2ccc(S(=O)(=O)Nc3cccc(C)c3)cc21 | nt | 0.1 | nt | nt | nt
CCN1CCc2c(sc(NC(=O)c3ccc(S(=O)(=O)N(CCOC)CCOC)cc3)c2C(N)=O)C1 | nt | -0.3 | nt | -3.6 | nt
CCN(CC)c1ccc2cc(S(=O)(=O)c3ccc(Cl)cc3)c(=O)oc2c1 | -75.8 | 68.0* | -1.2 | 4.8 | -3.0
COc1ccc(C(=O)NCC(C)C)c(OC)c1 | -6.3 | 0.9 | -3.1 | 44.3* | -0.6
COc1ccc2c(c1)CCc1c(C(=O)Nc3ccc(F)c(Cl)c3)noc1-2 | nt | 1.1 | nt | -15.0 | nt
Cc1cc2n(n1)SC(Nc1cccc3ccccc13)N2 (configuration not stated) | -2.1 | 0.5 | 11.0 | 0.2 | -1.5
O=C(NC1CC2CCCC(C1)N2Cc1cccs1)c1ccc([N+](=O)[O-])cc1 (configuration not stated) | 57.2* | 0.8 | nt | -21.2 | nt
COc1cc(CN2CCCC(CO)(Cc3ccccc3F)C2)ccc1O (configuration not stated) | 14.4 | 0.3 | -4.6 | -5.6 | -4.9
CCc1cccc(NC(=O)Nc2cccs2)c1 | 32.4* | 1.0 | -38.1 | -10.7 | 1.3
COc1ccccc1C1SCCN1S(=O)(=O)c1cccc(C(F)(F)F)c1 (configuration not stated) | 47.4* | 0.5 | -7.7 | -1.6 | -1.1
Cc1ccc(-n2nnnc2CN2CCCCC2)cc1 | 37.8* | 0.0 | -1.8 | 0.6 | 2.0
CCOc1cccc2sc(NC(=O)c3ccc(S(=O)(=O)N4CCCCC4C)cc3)nc12 (configuration not stated) | nt | -2.4 | nt | 16.0 | nt
COc1ccc(Cc2nc3ccc(C(=O)N4CCC[C@H]4CO)cc3o2)cc1 | -8.1 | 2.4 | 0.2 | -1.9 | -0.6
Cc1ccc(S(=O)(=O)Cc2ccc(C(=O)N3CCN(Cc4ccccc4)CC3)o2)cc1 | -8.9 | -1.1 | nt | 50.7* | nt
CC(=O)N1c2ccc(S(=O)(=O)NCC3CCC(C(=O)Nc4ccc(C)cn4)CC3)cc2CC1C (configuration not stated) | -13.6 | -0.1 | -9.8 | 34.2* | 1.4
O=S(=O)(c1ccc(Cl)cc1)c1nc(-c2cccs2)oc1SCc1ccccc1F | nt | 1.2 | nt | 16.0 | nt
O=C1CC(=C(c2ccccc2)c2ccccc2)C(=O)N1CCCN1CCN(c2cccc(Cl)c2)CC1 | 11.1 | -0.9 | -20.4 | -6.0 | 3.2
O=C(CSCc1ccc([N+](=O)[O-])cc1)NN=C1CCCCCC1 | -2.6 | -0.9 | 18.6 | 35.4* | -1.1
